This is an account of results in PubChem BioAssay AID624304 (Sanford-Burnham Center for Chemical Genomics, 2012).

Among all 360,000 compounds or so, about 1,800 (0.5%) were called active. The full list was thinned out, with actives kept by preference. Unmarked numbers belong to inactive results.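 The calls were made as follows: active = interference check ratio from 0.5 to 1.5 plus GFP to RFP signal ratio inhibition reaching or exceeding a fixed threshold (cut at about 30% in these data, passing the limit was not always enough); inactive = the rest.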

A short description of the test: gst-4 reporter inhibition in live C. elegans – whole organism, uHTS, GFP/RFP fluorescence ratio, strain VP596, SKN-1 inhibitor project, primary screen (AID 624304). Particulars: C. elegans VP596 Pgst-4::GFP/RFP ratio, acrylamide-induced, 24 h; at 21.8 µM; hits give high values.
The inhibition is the drop in the measured response relative to a control, in per cent. For the molecule `C/C(=N\NC(=O)OC(C)(C)C)c1ccc[nH]1`, the inhibition was 10.7%. As to `CC/C(=N/Nc1ccccc1)c1cnnc(SC)n1`, the inhibition is 10.2%. In the case of `COCCNC(=O)CCCN1C(=O)c2ccccc2Sc2ncccc21`, the inhibition was 4.78%. In the case of `CC1CCN(c2oc(-c3ccccc3F)nc2C#N)CC1`, the inhibition is 35.4% (active). The figure for `Fc1ccc(-c2ccc(CNCc3ccccn3)o2)cc1Cl` is -1.67%; for `Cc1ccc(F)cc1NC(=O)CSCc1c(C)noc1C` it is -5.42%; for `COCCNC(=O)c1ccc(-n2c(SCc3cccnc3)nc3ccccc3c2=O)cc1` it is 7.94%. Next, `CCCCN1C[C@H](c2ccc(Br)cc2)[C@@H](CC(=O)Nc2ccc(Br)cc2)C1=O`: 46.8% (active); `Cc1cccc(N2CCN(c3ccc(C(N)=O)cc3[N+](=O)[O-])CC2)c1C`: 6.19%. As for `COc1cc2ccccc2cc1C(=O)Nc1ccncc1`, the inhibition was 36.2% (active). Take `COc1ccccc1C1=CC(=O)C[C@H](c2ccc(F)cc2)C1`: the inhibition was 8.41%. In the case of `O=Cc1c(NCCCN2CCCC2=O)c2ccccc2[nH]c1=O`, the inhibition was 19.6%.

As for `C=C(C)c1cccc(C(C)(C)NC(=O)NC2CCCC2)c1`, the inhibition is -1.51%. The figure for `Cc1oc(-c2ccccc2F)nc1CS(=O)CC(=O)NCCN1CCCCC1C` (stereo not given) is 5.11%; for `Cc1ccc2cc(CCNC(=O)c3c(-c4ccccc4Cl)noc3C)c(=O)[nH]c2c1` it is 11.2%. Regarding `C#CCN(C[C@H]1[C@H](OC(=O)NC2CCCC2)[C@H](OC(=O)NC2CCCC2)C[C@H]2C(=O)N(c3ccccc3)C(=O)[C@@H]12)S(=O)(=O)c1ccc(C)cc1`, the inhibition was 11.9%. For `CC1Cc2ccccc2N1C(=O)CSc1nc2ccccc2o1` (stereo not given), the inhibition was 30.1% (active). The figure for `COC(=O)c1ccc(C2NC(=O)NC(C)=C2C(=O)N(C)C)cc1` (stereo not given) is 0.51%; for `CN1CCN(S(=O)(=O)c2ccc(NC(=O)c3ccco3)cc2)CC1` it is 13.7%; for `Cc1cccc2cc(C#N)c(N3CCCC3)nc12` it is 32.6% (active). Consider `O=C(CSc1nnnn1-c1ccccc1)NCc1ccco1`, for which the inhibition was -15%. The figure for `COc1cccc(NC(=O)C2C(c3ccccc3)C2(Cl)Cl)c1` (stereo not given) is -10.4%.

In the case of `COc1cccc(CNS(=O)(=O)c2ccc3c(c2)N(C(C)=O)CCS3)c1`, the inhibition was 19.6%.

Take `COC(=O)Nc1sc2nc(C)cc(C)c2c1-n1cccc1`: the inhibition was 6.78%. Consider `Cc1nnsc1C(=O)N/N=C/c1cccc(C(F)(F)F)c1`, for which the inhibition is 6.82%.

Consider `O=C(CCn1c(=S)[nH]c2ccccc2c1=O)NCCCN1CCCC1=O`, for which the inhibition is 36.5% (active). Turning to `Cc1c(C=O)c2ccccc2n1CC(=O)O`, the inhibition was -4.35%. Turning to `COc1ccc(CC(NC(C)=O)C(=O)NC2CCN(C(=O)Nc3ccc(C#N)cc3)CC2)cc1OC` (stereo not given), the inhibition is 11.3%. With `COC(=O)c1ccc(N(CC(=O)NC2CCCC2)C(=O)CNC(=O)c2ccco2)cc1`, the inhibition is 13.4%.

On to `COc1cccc(CNc2nc(NCc3ccccc3OC)nc3ccsc23)c1`, for which the inhibition was 43.2% (active). The figure for `O=C(NCc1ccco1)C1(c2ccc(Cl)cc2)CCCC1` is -1.05%; for `COc1ccc(C)cc1NC(=O)c1[nH]c(C)c(C(C)=O)c1C` it is -2.27%. The figure for `COc1ccc(C2C3=C(OC(C)=O)c4ccccc4C3=Nc3c2c(=O)n(C)c(=O)n3C)cc1` (stereo not given) is 2.4%; for `CCOc1ccc(-c2nnc(-c3ccco3)o2)cc1` it is 58.1% (active). Regarding `O=C(NC1CCCCCCC1)c1cccs1`, the inhibition was 22.3%. Next, `COCCn1cnc2c1c(=O)n(CC(=O)NN)c(=O)n2Cc1ccccc1`: 5.34%. The figure for `CC/C(=C\c1ccc(Cl)cc1)c1ccncc1` is 57.3% (active); for `O=C(Nc1ccc(Cl)cn1)c1ccccc1-c1ccccc1` it is 19.1%. Next, `Clc1ccc(COn2c(-c3ccc(Cl)cc3Cl)nc3ncccc32)cc1`: 28.6%. As to `CCOC(=O)N1CCN(C(=O)c2ccc(CN(c3ccc(C)c(C)c3)S(C)(=O)=O)cc2)CC1`, the inhibition was 6.59%. The figure for `CC(O)c1nc2c(c(=O)n(C)c(=O)n2C)n1C` (stereo not given) is 1.19%. Next, `N#Cc1c(C(F)(F)F)cc(-c2ccccc2)nc1SCC(=O)N1CCOCC1`: 2.8%. Turning to `COc1ccc(NC(=O)C(CC(C)C)NC(=O)C2CCC(C)CC2)cc1` (stereo not given), the inhibition was -11.6%. Consider `COc1ccc(CC(NC(C)=O)C(=O)N2CCN(C(=O)Nc3cccc(Cl)c3)CC2)cc1OC` (stereo not given), for which the inhibition was 40.7% (active). The figure for `COC(=O)CCCC1=CC2=CC(=O)C(C)(OC(=O)c3cccs3)C(=O)C2=CN1CC(C)C` (stereo not given) is 41% (active); for `C=CCSc1nnc2c(n1)-c1cccc3cccc-2c13` it is 53.1% (active). For the molecule `CCOC(=O)C1CN(S(=O)(=O)c2ccc(F)cc2)C1`, the inhibition was -3.48%. Consider `Cc1cccc(NS(=O)(=O)c2ccc(C(=O)NCC(C)(C)N3CCOCC3)cc2)c1C`, for which the inhibition was -5.62%. Next, `O=C1CCC([N+](=O)[O-])C(c2ccccc2Br)N1` (stereo not given): 9.01%.

`O=C(OCC(=O)N1CCCC1=O)c1cc(S(=O)(=O)N2CCOCC2)ccc1Cl`: the inhibition is 6.4%. Next, `FC(F)(F)c1ccc(-c2cccc3c2C2CC3CCN2Cc2ccccc2)cc1` (stereo not given): 7.81%; `CCC(=O)N1CCc2cc(S(=O)(=O)CCC(=O)N3CCN(c4ccccc4F)CC3)ccc21`: 20.2%.

On to `O=S(=O)(c1ccc(F)cc1)N1CC=C(c2ccccc2)CC1`, for which the inhibition is 0.877%. Next, `O=C(Nc1cc(F)ccc1F)c1ccc2c(=O)n3c(nc2c1)CCC3`: -4.08%; `C/C(N)=C(/C#N)C(=O)COC(=O)c1cc(-c2ccc(C)cc2)nc2ccccc12`: -3.83%; `CCN(CC)C(=O)CSc1nc2ccccc2o1`: 0.512%. With `Cc1ccoc1C(=O)Nc1cccc(Oc2ccccc2)c1`, the inhibition was -23.9%. Next, `c1ccc2c(c1)OCCOCCOCCO2`: 2.75%; `Cc1cc(NC(=O)CSc2ncc(C(F)(F)F)cc2Cl)no1`: -6.53%; `O=C(CSc1ccccc1)Nc1cccc(S(=O)(=O)N2CCCCC2)c1`: 12.9%.

For the molecule `CC(=O)Nc1ccc(NC(=O)CSc2nnc(COc3ccccc3C)n2CC2CCCO2)cc1` (stereo not given), the inhibition was -7.59%. Regarding `CC(Cc1cccs1)N(Cc1ccc(Cl)cc1)C(=O)c1ccncc1` (stereo not given), the inhibition was 8.76%. Next, `CC1=NNC(=O)C1Cc1c(Cl)cccc1Cl` (stereo not given): -3.65%; `CC1(C)N=C(N)NC(Nc2ccc(Cl)cc2)=N1`: 9.6%; `O=C(CCCN1C(=O)/C(=C/c2cccs2)SC1=S)Nc1ccc(O)cc1`: 38.3% (active).
